# Measurements from PubChem BioAssay (NCI).
# This is part of a sample that, as a whole, favours compounds with a hit. Of some 83,000 tested, about 20% had one in any assay.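 96-well plates, one dose, 48 hours. Percent growth reported; active if below 10.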 Activity calls are given as the source filed them.
# Test system: SK-OV-3 ovarian
# Assay: NCI-60 one-dose screen, 48 h (100 = growth as untreated, 0 = no growth, -100 = all killed)
# Conditions: 10 µM
# Method: Growth inhibition of the SK-OV-3 human tumor cell line is measured as a screen for anti-cancer activity. Cells are grown in 96 well plates and exposed to the test compound for 48 hours. Compounds are tested at a single concentration, which is 10^-5 M for most compounds. The reported endpoint is percent growth (GI% or GIPRCNT), where numbers from 0 - 100% represent growth inhibition, and numbers from -100% - 0 represent cell death. For example, a value of 40 represents 60% growth inhibition. A value of 0 means no net growth occurred over the course of the experiment. A value of -40 indicates 40% of cells at the beginning of the experiment died by the end of the experiment. A value of -100 means all cells are dead at the end of the experiment.
# NCI-60 Human Tumor Cell Lines Screen was performed using the standard one-dose NCI protocol, which is described in more detail at https://dtp.cancer.gov/discovery_development/nci-60/default.htm.
# Compounds with GIPRCNT values below 10 were considered active. Activity score was based on GIPRCNT using the following formula: […]
# Score is 0 for GIPRCNT values of 100 or above, 50 for GIPRCNT values of 0, and 100 for GIPRCNT values of -100.
row,Compound,growth
1,CCCCC(=O)N(c1ccc(Nc2c3ccccc3nc3cc([N+](=O)[O-])ccc23)cc1)S(C)(=O)=O,80% (inactive)
2,O=C(O)CCCN1C(=O)NC2(C1=O)c1ccccc1-c1ccccc12,103% (inactive)
3,CCOC(=O)/C(C#N)=C(/C)C1CC1,111% (inactive)
4,Clc1cc(Cl)c(OCCCCCCN2CCNCC2)c(Cl)c1,98% (inactive)
5,O=S(=O)(NC1c2ccccc2Oc2ccccc21)c1cc(Cl)ccc1Cl,98.1% (inactive)
6,CCc1ccc(-c2nnc(COc3ccc(-c4nc5ccc(C)cc5[nH]4)cc3OC)o2)cc1,33.9% (inactive)
7,Nc1c(C(=O)NC2CCCCC2)sc2nc3c(cc12)C(=O)CCC3,120% (inactive)
8,COc1cccc2c1O/C(=C\c1ncc([N+](=O)[O-])n1C)C2=O,-16.6% (active)
9,COc1ccc(-c2nc(-c3nc4ccc(C)cc4[nH]3)c3ccccn23)cc1,85.9% (inactive)
10,Fc1cc(-c2ncc(-c3cc(F)c(F)c(F)c3)c(NC3CCCCCC3)n2)cc(F)c1F,115% (inactive)
11,COc1ccc(-c2cc(/C=C/C(=O)c3ccc(N)cc3)[nH]n2)cc1OC,39% (inactive)
12,CCCCCCCCCCCCCC[n+]1ccc(C)cc1,-24.2% (active)
13,CN(C)c1ccc2c(c1)OC(N)=C(C#N)C2c1ccc2c(c1)CCCN2C (stereo not given),24.4% (inactive)
14,O=C(NCCc1nccs1)c1cnc2c(S)cccc2c1,20.1% (inactive)
15,C=CCc1cc(Nc2c3ccc(Cl)cc3nc3ccc(OC)cc23)cc(CN(CC)CC)c1O,1.21% (active)
16,Oc1ccc(Cn2cc3c(c2-c2ccccc2)CCc2cnoc2-3)cc1,94.4% (inactive)
17,COc1cc(CSc2nc3ccc(Cl)cc3c(=O)n2-c2ccccc2)cc(OC)c1OC,94.4% (inactive)
18,O=C(c1ccccc1)C(Nc1ccccc1)c1ccccc1 (stereo not given),96.9% (inactive)
19,COc1cc(CSc2nc3ccc(Cl)cc3c(=O)n2Cc2ccccc2)cc(OC)c1OC,24.4% (inactive)
20,Cc1ccc(/C=C2\CN(Cc3cn(CCNc4ccnc5cc(Cl)ccc45)nn3)C/C(=C\c3ccc(C)cc3)C2=O)cc1,8.53% (active)

row,Compound,growth
1,COc1cc(OC)cc(-c2n/c(=C\c3c(O)[nH]c4ccc(OC)cc34)cc3c2=Nc2ccccc2-3)c1,126% (inactive)
2,CCCCn1c(=O)[nH]c2c(c1=O)C(c1ccc(Cl)cc1)c1c([nH]c(=O)n(CCCC)c1=O)N2,94.7% (inactive)
3,COc1nc2c(c(=O)[nH]1)C(c1ccc(Oc3ccnc4cc(Cl)ccc34)c(OC)c1)C=C(c1cc(OC)c(OC)c(OC)c1)N2 (stereo not given),99.5% (inactive)
4,CCCOCC(O)CNCCN (stereo not given),97.4% (inactive)
5,COc1cc(C2C=C(c3ccc(Cl)c(Cl)c3)N=C3SC(C)=CN32)cc(OC)c1OC (stereo not given),107% (inactive)
6,Nc1nc2c(ncn2C2OC3COP(=O)(O)OC4C(COP(=O)(O)OC2C3O)OC(n2cnc3c(N)ncnc32)C4O)c(=O)[nH]1 (stereo not given),87.3% (inactive)
7,O=C(Nc1ccc(Oc2ccc(Nc3nc4ccccc4s3)cc2)cc1)Nc1ccc(Cl)c(Cl)c1,69% (inactive)
8,Cc1cc(C(C)(C)CC(C)(C)C)ccc1OCCOCC[N+](C)(C)Cc1ccccc1,11% (inactive)
9,COc1ccc2c(c1)/C(=C/c1cc(OC)c(OC)c(OC)c1)C(=O)N2C,19.3% (inactive)
10,Nc1cc(O)cc(O)c1,99.3% (inactive)
11,COc1cc(-c2c(C#N)c(N)n3c(nc4ccccc43)c2C#N)cc(Br)c1OC,49.3% (inactive)
12,CCOC(=O)c1cc(-c2ccccc2)nc(N)n1,103% (inactive)
13,Clc1ccc(-c2nc(-c3cccs3)cn3ccnc23)cc1,50.2% (inactive)
14,O=C(/C=C/c1ccc(Cl)cc1)c1ccc(Br)cc1,100% (inactive)
15,C#CCn1c(-c2cccc(OCCCCl)c2)nc2c1c(=O)n(C)c(=O)n2C,93.7% (inactive)
16,COc1cc(/C=C/C(=O)c2cc(-c3ccc(F)cc3)ccc2O)cc(OC)c1OC,89.5% (inactive)
17,COc1cccc(C(=O)NNc2nc(N3CCOCC3)nc(N3CCN(C(c4ccccc4)c4ccccc4)CC3)n2)c1,73.7% (inactive)
18,Cn1c(N)c(N=Cc2ccccc2)c(=O)n(C)c1=O,96.4% (inactive)
19,Cc1cc(Cl)ccc1Nc1nc(C(F)(F)F)ccc1C(=O)N/N=C/c1ccccc1Cl,10.4% (inactive)
20,CN(C1c2ccccc2Oc2ccccc21)S(=O)(=O)c1cc(Cl)ccc1Cl,54.5% (inactive)
